# Laboratory results as given in PubChem BioAssay AID1159580 (chemical genetic matrix, 2015).
# About 2,000 (36%) of roughly 5,500 compounds were called active. Roughly 18% stayed inconclusive and do not appear here. The list shows a part of the results. Unmarked numbers belong to inactive results. Rule as the data show it: active = normalized growth mostly below about 0.91 (no sharp cut-off); inconclusive = no clear call, values can overlap the other calls; inactive = mostly above about 0.92.
# Assay: chemical genetic growth profiling, strain panel (AID 1159580);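 also: tested at 20 µM; growth read once vehicle control cultures reached saturation at 30 °C; 1 = growth at the plate median or of vehicle wells; lower values mean less growth of the strain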
# Details: S. cerevisiae deletion strains, growth OD
# [1] = locus YDL101C, strain DUN1, stronger effect = lower value
# [2] = locus YHR030C, strain SLT2, stronger effect = lower value
smiles,measurement,setting,value
Cc1onc(-c2ccc(Cl)cc2)c1-c1ccnn1C(=O)NC(C)C,normalized growth,"locus YAL013W, strain DEP1, stronger effect = lower value",0.966
same,normalized growth,"locus YBR229C, strain ROT2, stronger effect = lower value",0.932
same,normalized growth,"locus YCL061C, strain MRC1, stronger effect = lower value",0.963
same,normalized growth,[1],0.974
same,normalized growth,"locus YDR150W, strain NUM1, stronger effect = lower value",0.96
same,normalized growth,"locus YEL061C, strain CIN8, stronger effect = lower value",0.94
same,normalized growth,"locus YGR078C, strain PAC10, stronger effect = lower value",0.92 (active)
same,normalized growth,[2],0.918
same,normalized growth,"locus YHR087W, strain rtc3, stronger effect = lower value",0.906 (active)
same,normalized growth,"locus YJR043C, strain POL32, stronger effect = lower value",0.949
same,normalized growth,"locus YJR075W, strain HOC1, stronger effect = lower value",0.73 (active)
same,normalized growth,"locus YKL190W, strain CNB1, stronger effect = lower value",0.906 (active)
same,normalized growth,"locus YLR039C, strain RIC1, stronger effect = lower value",0.989
same,normalized growth,"locus YLR058C, strain SHM2 (second series), stronger effect = lower value",0.92 (active)
same,normalized growth,"locus YLR085C, strain ARP6, stronger effect = lower value",0.591 (active)
same,normalized growth,"locus YLR262C, strain YPT6, stronger effect = lower value",1.02
same,normalized growth,"locus YML094W, strain GIM5, stronger effect = lower value",0.964
same,normalized growth,"locus YMR219W, strain ESC1, stronger effect = lower value",0.933 (active)
same,normalized growth,"locus YMR263W, strain SAP30, stronger effect = lower value",0.951
same,normalized growth,"locus YNL153C, strain GIM3, stronger effect = lower value",0.964
same,normalized growth,"locus YNL298W, strain CLA4 (second series), stronger effect = lower value",0.836 (active)
same,normalized growth,"locus YNL322C, strain KRE1, stronger effect = lower value",0.921 (active)
same,normalized growth,"locus YNR030W, strain Alg12, stronger effect = lower value",0.804 (active)
same,normalized growth,"locus YPL055C, strain LGE1, stronger effect = lower value",0.835
same,normalized growth,"locus YPL241C, strain CIN2, stronger effect = lower value",0.789 (active)
same,normalized growth,"locus YPR135W, strain CTF4, stronger effect = lower value",0.71
Cc1cc(Cl)ccc1NNC(=O)c1sccc1Br,normalized growth,"locus YAR019C, strain CDC15, stronger effect = lower value",0.928
same,normalized growth,"locus YBL105C, strain PKC1, stronger effect = lower value",0.925
same,normalized growth,"locus YBR135W, strain CKS1, stronger effect = lower value",0.927
same,normalized growth,"locus YBR136W, strain MEC1, stronger effect = lower value",0.921
same,normalized growth,"locus YBR160W, strain CDC28, stronger effect = lower value",0.918
same,normalized growth,"locus YDL017W, strain CDC7, stronger effect = lower value",0.928
same,normalized growth,"locus YDL028C, strain MPS1, stronger effect = lower value",0.929
same,normalized growth,[1],0.917
same,normalized growth,"locus YDL108W, strain KIN28, stronger effect = lower value",0.932
same,normalized growth,"locus YDL132W, strain cdc53, stronger effect = lower value",0.918
same,normalized growth,"locus YDL214C, strain PRR2, stronger effect = lower value",0.872
same,normalized growth,"locus YDR052C, strain DBF4, stronger effect = lower value",0.931
same,normalized growth,"locus YDR054C, strain cdc34, stronger effect = lower value",0.908
same,normalized growth,"locus YDR226W, strain ADK1, stronger effect = lower value",0.922
same,normalized growth,"locus YDR477W, strain SNF1, stronger effect = lower value",0.871
same,normalized growth,"locus YER123W, strain YCK3, stronger effect = lower value",0.81
same,normalized growth,"locus YER133W, strain GLC7, stronger effect = lower value",0.851
same,normalized growth,"locus YFL009W, strain cdc4, stronger effect = lower value",0.925
same,normalized growth,"locus YFL029C, strain CAK1, stronger effect = lower value",0.921
same,normalized growth,"locus YFR003C, strain YPI1, stronger effect = lower value",0.924
same,normalized growth,"locus YFR019W, strain FAB1, stronger effect = lower value",0.895
same,normalized growth,"locus YFR028C, strain CDC14, stronger effect = lower value",0.924
same,normalized growth,"locus YGR040W, strain KSS1, stronger effect = lower value",0.844
same,normalized growth,"locus YGR052W, strain FMP48, stronger effect = lower value",0.908
same,normalized growth,"locus YGR092W, strain DBF2, stronger effect = lower value",0.784
same,normalized growth,[2],0.489 (active)
same,normalized growth,"locus YHR079C, strain IRE1, stronger effect = lower value",0.862
same,normalized growth,"locus YHR082C, strain KSP1, stronger effect = lower value",0.879
same,normalized growth,"locus YHR205W, strain SCH9, stronger effect = lower value",0.844
same,normalized growth,"locus YIL147C, strain SLN1, stronger effect = lower value",0.928
same,normalized growth,"locus YJL095W, strain BCK1, stronger effect = lower value",0.714
same,normalized growth,"locus YJL128C, strain PBS2, stronger effect = lower value",0.895
same,normalized growth,"locus YJL157C, strain FAR1, stronger effect = lower value",0.85
same,normalized growth,"locus YJR016C, strain ILV3, stronger effect = lower value",0.935
same,normalized growth,"locus YJR066W, strain TOR1 (second series), stronger effect = lower value",0.862
same,normalized growth,"locus YJR066W, strain TOR1, stronger effect = lower value",0.886
same,normalized growth,"locus YKL048C, strain ELM1, stronger effect = lower value",0.896
same,normalized growth,"locus YKL067W, strain YNK1, stronger effect = lower value",0.873
same,normalized growth,"locus YKL101W, strain HSL1, stronger effect = lower value",0.872
same,normalized growth,"locus YKL193C, strain SDS22, stronger effect = lower value",0.92
same,normalized growth,"locus YKL203C, strain TOR2, stronger effect = lower value",0.921
same,normalized growth,"locus YLR113W, strain HOG1, stronger effect = lower value",0.715 (active)
same,normalized growth,"locus YLR133W, strain CKI1, stronger effect = lower value",0.849
same,normalized growth,"locus YLR403W, strain SFP1, stronger effect = lower value",0.838
same,normalized growth,"locus YML070W, strain DAK1, stronger effect = lower value",0.842
same,normalized growth,"locus YMR001C, strain CDC5, stronger effect = lower value",0.918
same,normalized growth,"locus YMR205C, strain PFK2 (second series), stronger effect = lower value",0.87
same,normalized growth,"locus YMR277W, strain FCP1, stronger effect = lower value",0.921
same,normalized growth,"locus YNL006W, strain LST8, stronger effect = lower value",0.925
same,normalized growth,"locus YNL020C, strain ARK1, stronger effect = lower value",0.862
same,normalized growth,"locus YNL161W, strain CBK1, stronger effect = lower value",0.923
same,normalized growth,"locus YNL183C, strain NPR1, stronger effect = lower value",0.851
same,normalized growth,"locus YNL207W, strain RIO2, stronger effect = lower value",0.906
same,normalized growth,"locus YNL222W, strain SSU72, stronger effect = lower value",0.925
same,normalized growth,"locus YNL307C, strain MCK1 (second series), stronger effect = lower value",0.785
same,normalized growth,"locus YOL078W, strain AVO1, stronger effect = lower value",0.916
same,normalized growth,"locus YOL136C, strain PFK27, stronger effect = lower value",0.825
same,normalized growth,"locus YOR061W, strain CKA2, stronger effect = lower value",0.868
same,normalized growth,"locus YOR119C, strain RIO1, stronger effect = lower value",0.92
same,normalized growth,"locus YOR231W, strain MKK1, stronger effect = lower value",0.824
same,normalized growth,"locus YOR329C, strain SCD5, stronger effect = lower value",0.913
same,normalized growth,"locus YPL031C, strain PHO85, stronger effect = lower value",0.867
same,normalized growth,"locus YPL153C, strain RAD53, stronger effect = lower value",0.855
same,normalized growth,"locus YPL204W, strain HRR25, stronger effect = lower value",0.838
same,normalized growth,"locus YPL209C, strain IPL1, stronger effect = lower value",0.911
same,normalized growth,"locus YPL256C, strain CLN2, stronger effect = lower value",0.793 (active)
same,normalized growth,"locus YPR025C, strain CCL1, stronger effect = lower value",0.925
same,normalized growth,"locus YPR106W, strain ISR1, stronger effect = lower value",0.912
same,normalized growth,"locus YPR111W, strain DBF20, stronger effect = lower value",0.919
same,normalized growth,"strain NNK1, stronger effect = lower value",0.915
same,normalized growth,"strain TSCII, stronger effect = lower value",0.92
